Measured values from PubChem BioAssay.
The source made the active and inactive calls.

Tests used:
[1] = tested on: Plasmodium falciparum Sir2 (PF13_0152, Sir2A); assay: pfSir2 binders on small-molecule microarrays, primary screen, biochemical, small-molecule microarray, 635 nm fluorescence (AID 1098); conditions: small-molecule microarray binding, fluorescence 635 nm; higher = more signal;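 note: score merges spot fluorescence intensity with its signal-to-noise ratio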
[2] = small-molecule microarray binders of probe aDKK1, primary screen, biochemical, biotinylated probe, 635/667 nm fluorescence (AID 1099); conditions: higher = more signal;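 note: score merges 667nm spot fluorescence with signal to noise across triplicate slides; reference of the scale not given here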
[3] = small-molecule microarray binders of probe aCHRDL2, primary screen, biochemical, biotinylated probe, 635/667 nm fluorescence (AID 1100); conditions: higher = more signal
[4] = splicing luciferase reporter signal modulators, primary screen, spliceosome inhibition project, cell-based, HEK293, splice +/- reporter (AID 1101); conditions: luminescence, 24 h, higher = more signal, called active from +8 up or from −8 down;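 note: HEK293 cells carrying a splicing-competent luciferase reporter gene; test concentration not given here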
[5] = molecular target: Fibroblast growth factor 10 (Homo sapiens) (UniProt O15520); assay: FGF10 binders on small-molecule microarrays, primary screen, biochemical, small-molecule microarray, 635 nm fluorescence (AID 1102); conditions: FGF10 binding, fluorescence 635 nm, higher = more signal
Sequence of Fibroblast growth factor 10 (Homo sapiens) (O15520 whole entry, looked up): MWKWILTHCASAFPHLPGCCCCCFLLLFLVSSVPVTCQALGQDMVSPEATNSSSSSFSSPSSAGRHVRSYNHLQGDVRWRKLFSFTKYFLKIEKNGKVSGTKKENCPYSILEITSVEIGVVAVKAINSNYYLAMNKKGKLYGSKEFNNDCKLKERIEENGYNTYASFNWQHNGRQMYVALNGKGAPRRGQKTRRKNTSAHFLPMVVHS

[6] = tested on: glycogen synthase kinase-3 (GSK3A per assay name; protocol says GSK3B); assay: GSK3 binders on small-molecule microarrays, primary screen, biochemical, small-molecule microarray, 635 nm fluorescence, GSK3A (AID 1103); conditions: small-molecule microarray binding, fluorescence 635 nm; higher = more signal; note: the record names both GSK3A and GSK3B
[7] = molecular target: Epidermal growth factor receptor (Homo sapiens) (UniProt P00533); assay: EGFR binders on small-molecule microarrays, primary screen, biochemical, small-molecule microarray, 635 nm fluorescence (AID 1104); conditions: EGFR binding, higher = more signal;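 note: score merges 667 nm emission intensity with spot signal to noise over triplicate slides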
Sequence of Epidermal growth factor receptor (Homo sapiens) (P00533 whole entry, looked up): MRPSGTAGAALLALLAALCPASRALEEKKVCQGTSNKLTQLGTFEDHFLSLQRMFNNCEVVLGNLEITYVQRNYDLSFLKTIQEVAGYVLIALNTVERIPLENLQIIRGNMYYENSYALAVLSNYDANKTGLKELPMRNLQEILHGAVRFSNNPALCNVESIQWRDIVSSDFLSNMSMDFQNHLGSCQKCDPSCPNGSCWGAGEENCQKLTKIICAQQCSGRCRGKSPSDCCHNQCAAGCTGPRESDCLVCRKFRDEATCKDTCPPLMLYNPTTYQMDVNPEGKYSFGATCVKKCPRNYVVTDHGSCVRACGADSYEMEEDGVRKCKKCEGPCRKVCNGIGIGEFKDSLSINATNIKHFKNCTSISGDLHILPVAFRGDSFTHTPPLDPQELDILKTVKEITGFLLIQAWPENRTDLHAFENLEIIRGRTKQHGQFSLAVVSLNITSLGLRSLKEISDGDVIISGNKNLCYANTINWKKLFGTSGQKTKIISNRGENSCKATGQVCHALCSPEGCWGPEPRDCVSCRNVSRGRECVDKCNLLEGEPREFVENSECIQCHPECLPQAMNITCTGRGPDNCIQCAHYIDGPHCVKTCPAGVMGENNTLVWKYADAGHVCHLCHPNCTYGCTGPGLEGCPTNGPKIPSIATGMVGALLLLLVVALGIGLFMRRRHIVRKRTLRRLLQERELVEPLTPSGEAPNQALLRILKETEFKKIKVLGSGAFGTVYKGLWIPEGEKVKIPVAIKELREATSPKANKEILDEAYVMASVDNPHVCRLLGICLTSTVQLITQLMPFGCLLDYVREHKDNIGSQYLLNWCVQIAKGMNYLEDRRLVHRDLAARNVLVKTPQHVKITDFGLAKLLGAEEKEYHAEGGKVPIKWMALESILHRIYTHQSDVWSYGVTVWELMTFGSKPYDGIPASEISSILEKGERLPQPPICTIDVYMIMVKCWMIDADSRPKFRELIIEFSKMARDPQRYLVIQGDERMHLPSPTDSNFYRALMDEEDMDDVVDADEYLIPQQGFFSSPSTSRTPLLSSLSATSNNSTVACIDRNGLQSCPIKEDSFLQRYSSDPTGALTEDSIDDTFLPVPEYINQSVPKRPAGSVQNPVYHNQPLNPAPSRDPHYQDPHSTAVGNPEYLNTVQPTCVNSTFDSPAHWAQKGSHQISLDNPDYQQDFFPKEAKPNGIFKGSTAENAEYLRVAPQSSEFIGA

[8] = molecular target: Follistatin-related protein 3 (Homo sapiens) (UniProt O95633); assay: FSTL3 binders on small-molecule microarrays, primary screen, biochemical, small-molecule microarray, 635 nm fluorescence (AID 1105); conditions: FSTL3 binding, higher = more signal;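 note: score merges emission near 667 nm and signal to noise per printed spot across three slides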
Sequence of Follistatin-related protein 3 (Homo sapiens) (O95633 whole entry, looked up): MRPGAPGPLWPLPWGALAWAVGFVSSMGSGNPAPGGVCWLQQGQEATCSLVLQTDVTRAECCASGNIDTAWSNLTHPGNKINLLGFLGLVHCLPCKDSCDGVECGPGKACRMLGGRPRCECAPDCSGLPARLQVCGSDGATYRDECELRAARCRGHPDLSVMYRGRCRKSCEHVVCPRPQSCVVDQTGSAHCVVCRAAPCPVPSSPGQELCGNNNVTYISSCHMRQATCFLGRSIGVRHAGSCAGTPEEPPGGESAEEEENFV

[9] = molecular target: Dickkopf-related protein 1 (Homo sapiens) (UniProt O94907); assay: DKK1 binders on small-molecule microarrays, primary screen, biochemical, small-molecule microarray, 635 nm fluorescence scan (AID 1106); conditions: DKK1 binding, higher = more signal;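 note: score merges emission near 667 nm with signal to noise over three replicate slides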
Sequence of Dickkopf-related protein 1 (Homo sapiens) (O94907 whole entry, looked up): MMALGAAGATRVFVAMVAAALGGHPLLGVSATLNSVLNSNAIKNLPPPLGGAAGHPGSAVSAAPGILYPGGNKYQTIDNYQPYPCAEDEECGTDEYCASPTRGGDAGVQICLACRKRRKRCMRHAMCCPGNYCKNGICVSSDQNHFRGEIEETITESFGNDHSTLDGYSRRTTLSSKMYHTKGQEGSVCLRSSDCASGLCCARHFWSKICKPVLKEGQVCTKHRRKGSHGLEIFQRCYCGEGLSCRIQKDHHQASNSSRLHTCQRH

[10] = tested on: Inhibin beta A chain (activin A); assay: INHBA (activin A) binders on microarrays, primary screen, biochemical, small-molecule microarray, 635 nm fluorescence scan (AID 1107); conditions: small-molecule microarray binding, higher = more signal;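 note: mouse activin A protein probed at 4.33 µg/mL on printed slides; score merges bound-protein fluorescence near 667 nm with spot signal-to-noise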

Structure (SMILES) | composite z-score [1] | composite z-score [2] | composite z-score [3] | z-score [4] | composite z-score [5] | composite z-score [6] | composite z-score [7] | composite z-score [8] | composite z-score [9] | composite z-score [10]
CC(C)=CCCC(C)=CC(O)C1C=CC2C(=O)N(c3ccccc3)C(=O)C2N1Nc1ccccc1F (stereo not given) | 1.33 | 0.0643 | 0.0744 | -0.652 (inactive) | 0.85 | 0.403 | 0.329 | 0.587 | -0.0093 | 0.418
Cc1cccc([C@H]2C[C@H]3C(I)=C[C@@H]2C(=O)[C@]32CO2)c1 | -0.636 | -0.251 | 0.154 | -1.48 (inactive) | 0.575 | -0.499 | -0.0512 | 0.445 | 0.125 | 1.03
CCCNC(=O)[C@@]1(Sc2ccc(C)cc2)CC(=O)N(C(C)C)[C@@H]1c1ccc(CO)cc1I | 0.0404 | 0.832 | 1.37 | -0.0862 (inactive) | -0.72 | -1.33 | -1.71 | -1.35 | -2.76 | 0.448
COCCOC(=O)N1C(=O)[C@@]2(c3cc(C#CCNC(N)=O)ccc31)[C@H](c1ccc(OCCO)cc1)N1[C@H](c3ccccc3)[C@H](c3ccccc3)OC(=O)[C@H]1[C@@H]2C(=O)NC[C@H](O)c1ccccc1 | 1.4 | 0.26 | 0.788 | 0.38 (inactive) | 0.945 | 0.469 | 0.711 | 1.29 | 0.583 | 1.43
CC1(C)C(=O)C(c2ccccc2)=C2CN3C(=O)N(CCc4ccccc4)C(=O)C3(Cc3ccc(F)cc3)C=C21 (stereo not given) | 0.251 | 1.19 | 1.24 | -0.274 (inactive) | -0.236 | -0.556 | -0.554 | -0.0423 | -1.11 | 0.958
CC(C)C(=C=CC[C@H](O)c1cccc(OCCO)c1)CCO | 0.899 | -0.363 | -0.148 | -1.02 (inactive) | 1.18 | -0.739 | -0.209 | -0.0067 | -0.264 | 0.148
[N-]=[N+]=NCc1ccccc1[C@@H]1OC(c2ccc(OCCCO)cc2)=N[C@]1(Cc1ccccc1)C(=O)NCCN1CCOCC1 | 1.03 | 0.657 | 0.58 | 0.0496 (inactive) | 0.868 | 0.616 | -0.102 | 0.567 | -0.383 | 0.798
O=C1[C@@H]2[C@@H](CC(COc3ccccc3)=C3[C@@H](CCc4ccccc4)OB(O)C[C@@H]32)C(=O)N1Cc1ccccc1 | 0.393 | -0.185 | -0.23 | -0.74 (inactive) | 0.747 | 0.081 | 0.292 | 0.163 | 0.147 | 0.343
CCOC(=O)C[C@H]1[C@H](OC(=O)c2ccc(-c3ccccc3)cc2)[C@@H](NC(=O)Cc2ccc(OC)cc2)c2cc(OCCCO)ccc2N1C(=O)Cc1ccc(OC)cc1 | 0.064 | 0.288 | 0.723 | -0.0344 (inactive) | 0.244 | -0.602 | 0.0599 | -0.0955 | -0.276 | 0.38
O=C1[C@@]23C=C(Br)[C@H](C[C@@H]2COC3)[C@@]12CO2 | 0.35 | -0.419 | -0.555 | 0.536 (inactive) | 0.266 | 0.638 | 0.566 | 0.514 | 0.449 | 0.262
CCOC(=O)C1=CCC(c2ccco2)N(S(=O)(=O)c2ccc(C)cc2)C1 (stereo not given) | 1.04 | 0.363 | -0.0042 | 0.0407 (inactive) | 1.12 | 1.3 | 0.422 | 1.22 | 0.49 | 1.35
COc1ccc(C(O)C2C=CC3C(=O)N(c4ccccc4)C(=O)C3N2Nc2ccc(C(C)C)cc2)c2ccccc12 (stereo not given) | 1.6 | 0.661 | 0.942 | 0.48 (inactive) | 0.839 | 1.29 | 0.0751 | 1.04 | -0.0879 | 0.87
C=CCN1C(=O)[C@@]2(O[C@@H](CCO)[C@H]([Si](C)(C)c3ccc(OC)cc3)[C@H]2C)c2cc(N3CCOC3=O)ccc21 | 0.392 | 0.0757 | 0.213 | -0.887 (inactive) | -0.0196 | 0.612 | -0.114 | 0.0282 | -0.381 | -0.171
CN1C(=O)C2C=CC(C(O)c3cc(C(F)(F)F)cc(C(F)(F)F)c3)N(NC(=O)OC(C)(C)C)C2C1=O (stereo not given) | 0.733 | 0.781 | 1.05 | -0.149 (inactive) | 0.959 | 1.3 | 0.497 | 1.32 | -0.868 | 0.279
COCC1C2CC[C@H]3C(OCc4ccc(OC)cc4)OC[C@]4(C)[C@H]3C2=C(CN4C(=O)OC(C)(C)C)[C@H](C)C1COC (stereo not given in full) | 0.852 | 0.319 | 0.482 | -1.98 (inactive) | 1.11 | 1.32 | 0.418 | 1.16 | 0.207 | 0.752
C[C@]1(C(=O)NCCN2CCOCC2)c2ccccc2C(=O)N(Cc2cc(F)cc(C(F)(F)F)c2)[C@H]1c1ccc(CO)cc1 | 1.81 | -0.0342 | 0.841 | -0.0156 (inactive) | -0.134 | -0.626 | -1.01 | -0.0362 | -0.876 | 0.59
CS(=O)(=O)CCOC(=O)C1=CC(CCCO)=CC(C2CC2)N(Cc2cccc(OC(F)(F)F)c2)C=C1C(=O)OCCS(C)(=O)=O (stereo not given) | 1.09 | 0.0231 | -0.0768 | 0.155 (inactive) | 0.039 | 0.306 | -0.0252 | 0.054 | -0.325 | 0.911
[N-]=[N+]=Nc1ccccc1C[C@]1(C(=O)O)N=C(c2ccc(OCCCO)cc2)O[C@H]1c1ccccc1N=[N+]=[N-] | 0.944 | 1.06 | 1.12 | -1.55 (inactive) | 0.445 | 1.06 | 0.342 | 0.546 | -0.0824 | 0.884
COC(=O)[C@@]1(Cc2ccc(F)cc2)[C@H]2c3cc(C(=O)N(C)C)n(Cc4ccc(O)c(OC)c4)c3C[C@H]2CN1C(=O)c1ccccc1 | 0.472 | 0.0331 | 0.128 | -4.34 (inactive) | 0.448 | 0.538 | 0.269 | 0.0792 | 0.134 | 0.937
Cc1ccccc1C(O)C1C=CC2C(=O)NC(=O)C2N1Nc1ccc(Cl)cc1Cl (stereo not given) | 1.21 | 0.629 | 0.751 | 0.812 (inactive) | 0.904 | 0.332 | 0.207 | 0.511 | 0.0925 | 1.18
O=C1C2C=CC(C(O)c3ccc(I)cc3)N(Nc3ccccc3)C2C(=O)N1c1ccccc1 (stereo not given) | 1.1 | 1.06 | 1.21 | 0.189 (inactive) | 0.455 | 1.29 | 0.0244 | 0.859 | 0.263 | 1.06
COc1ccc(C#Cc2ccc3c(c2)[C@]2(C(=O)N3)[C@H](c3ccc(OCCO)cc3)N3[C@H](c4ccccc4)[C@H](c4ccccc4)OC(=O)[C@H]3[C@@H]2C(=O)N2CCc3cc(OC)c(OC)cc3C2)cc1 | 1.38 | 1.5 | 0.185 | -0.517 (inactive) | 1.23 | 1.28 | 0.871 | 1.01 | 1.28 | -0.258
O=C1OCCC/C=C\[C@H]2OC34C=CCN(c5ccc6ccccc6c5)C(=O)[C@H]3N(CCCO)C(=O)[C@@H]4C12 (stereo not given in full) | 0.548 | -0.326 | 0.445 | 0.752 (inactive) | -0.365 | -0.216 | -0.315 | -0.451 | -1.31 | 0.479
Cc1ccc(S[C@]2(C(=O)NCc3ccccc3)CC(=O)N(Cc3cc(C(F)(F)F)cc(C(F)(F)F)c3)[C@@H]2c2ccc(CO)cc2I)cc1 | -0.466 | 0.664 | 1.22 | -1.21 (inactive) | -1.31 | -0.714 | -1.78 | -0.203 | -1.54 | 1.02
C=C(/C(=C/C[C@H](OC(=O)c1ccncc1)c1cccc(OCCO)c1)c1cnc2ccccc2c1)C(C)C | 0.411 | -0.0011 | 0.454 | -1.46 (inactive) | 1.47 | 1.18 | 0.539 | 1.51 | 0.739 | 1.68
CCOC(=O)C[C@H]1[C@H](OC(=O)c2ccc(C(=O)c3ccccc3)cc2)[C@@H](NC(=O)CC(C)C)c2cc(OCCCO)ccc2N1C(=O)Cc1ccc(OC)cc1 | 0.0092 | 0.393 | 0.671 | -0.441 (inactive) | 0.197 | 0.231 | -0.204 | 0.261 | 0.276 | 0.829
C#C[C@@H](CC)O[Si](C#CCCCC#N)(C(C)C)C(C)C | 0.329 | 0.155 | -0.0862 | -0.196 (inactive) | -0.232 | -0.021 | -0.405 | -0.669 | -0.277 | 0.573
COCCOC(=O)N1C(=O)[C@@]2(c3cc(C#CCNC(N)=O)ccc31)[C@H](c1ccc(O)cc1)N1[C@H](c3ccccc3)[C@H](c3ccccc3)OC(=O)[C@H]1[C@@H]2C(=O)N1CCN(c2ncccn2)CC1 | 1.55 | 0.607 | 0.762 | 0.41 (inactive) | 0.811 | 0.907 | 0.279 | 0.751 | 0.0805 | 0.311
